CYP2C19 inhib – blockers of cytochrome P450 2C19 activity – biochemical, luminescence, ADME assay, primary screen; hit rate 21% among 96,000; P33261; AID 778, 2007; inhibition, % at 5 µM; CYP2C19 Supersomes, luciferin-H EGE luminescence, 30 min;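 active = CYP2C19 inhibition above a set limit at 5 µM in the primary screen, cut at about 50% in these data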
Target sequence (P33261 whole entry, looked up): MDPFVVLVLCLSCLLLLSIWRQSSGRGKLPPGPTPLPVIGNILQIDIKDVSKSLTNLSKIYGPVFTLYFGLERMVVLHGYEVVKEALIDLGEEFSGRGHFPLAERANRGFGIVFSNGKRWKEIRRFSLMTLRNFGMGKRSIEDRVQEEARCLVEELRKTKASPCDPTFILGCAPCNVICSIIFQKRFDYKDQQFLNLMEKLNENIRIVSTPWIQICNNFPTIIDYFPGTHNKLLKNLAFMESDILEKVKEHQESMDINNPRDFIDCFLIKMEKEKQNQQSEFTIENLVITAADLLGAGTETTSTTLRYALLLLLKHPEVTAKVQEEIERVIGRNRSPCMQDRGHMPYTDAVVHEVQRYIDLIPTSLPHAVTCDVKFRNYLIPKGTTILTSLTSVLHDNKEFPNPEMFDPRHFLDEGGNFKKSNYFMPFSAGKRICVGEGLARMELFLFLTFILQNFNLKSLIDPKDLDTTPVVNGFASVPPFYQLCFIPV
PostGolgi yeast – phenotypic screen on post-Golgi transport, primary screen | inhibition, % at 10 µM | hit rate 0.9% among 98,000 | post-Golgi transport phenotypic cell assay;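 note: yeast cells grown in 1536-well plates; yeast grown about 18 h at 30C before absorbance read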
PostGolgi ctrl – growth inhibition of yeast control strain, primary screen, counter-screen for post-Golgi transport modulator project; efflux-deficient yeast background strain, growth absorbance A615, 16 h; inhibition, % at 10 µM; hit rate 5% among 98,000; AID 738, 2007
CYP2C19 act – human CYP2C19 activators, primary screen, biochemical, luminescence; recombinant CYP2C19, luciferin-H EGE luminescence; stronger effect = higher value; 0 = fully inhibited enzyme, 1 = untreated enzyme; activation factor at 5 µM; 96,000 tested, under 10 active;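 active = activation factor of at least 2 at 5 µM in the primary screen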
CYP2C9 act – human CYP2C9 activators, primary screen, biochemical, luminescence; Cytochrome P450 2C9 (Homo sapiens), P11712; recombinant CYP2C9, luciferin-H conversion; stronger effect = higher value; factor 1 = untreated enzyme, 0 = blocked; activation factor at 5 µM; hit rate 1.4% among 96,000; AID 1024, 2008;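 active = activation factor of 2 or more for CYP2C9 at a 5 µM dose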
CYP2C9 inh – blockers of cytochrome P450 2C9 activity – biochemical, luminescence, ADME assay, primary screen; P11712; CYP2C9 Supersomes, luciferin-H conversion; inhibition, % at 5 µM; hit rate 20% among 96,000;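 active = blocking of liver enzyme CYP2C9 beyond about 50% at 5 µM, limit read from the data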
Hits are given with their value; 0 = inactive; - = no result given. Only a sample is shown. Cut-off read from the data, not from the text of the source, unless noted: active = inhibition above about 30%; inactive = the rest.

SMILES | CYP2C19 inhib | PostGolgi yeast | PostGolgi ctrl | CYP2C19 act | CYP2C9 act | CYP2C9 inh
O=C(NCC1CCCO1)C1CCN(S(=O)(=O)c2cccc3nonc23)CC1 (stereo unspecified) | 0 | 0 | 0 | 0 | 0 | 0
CCOC(=O)N1CCC(NC(=O)Cn2cc3c(n2)CCCC3)CC1 | 0 | 0 | 0 | 0 | 0 | 0
COc1cnc(SCC(=O)O)[nH]c1=O | 0 | 0 | 0 | 0 | 0 | 0
N#Cc1nc(COc2ccccc2)oc1NCCCn1ccnc1 | 99.8 | 0 | 0 | 0 | 0 | 95.3
Cn1ccnc1SCC(=O)c1cccc(Br)c1 | 85.5 | 0 | 0 | 0 | 0 | 0
CCOC(=O)CSc1nc(N)c2c3c(sc2n1)CCCC3 | 0 | 0 | 0 | 0 | 0 | 62.4
Cc1cccc2c1N(CCCOc1ccccc1)C(=O)C2=O | 62 | 0 | 0 | 0 | 0 | 0
CCCNC(=O)Cn1cnc2sc(C(=O)N3CCN(CCC)CC3)c(C)c2c1=O | 0 | 0 | 0 | 0 | 0 | 0
O=C(c1ccccn1)N(Cc1ccco1)C1(C(=O)NC2CCCC2)CCCCC1 | 0 | 0 | 0 | 0 | 0 | 0
CC(C)NC(=O)NC(=O)COc1cccc2c1OC(C)(C)C2 | 93 | 0 | 0 | 0 | 0 | 0
COc1ccccc1-n1cnnc1SC1CCOC1=O (stereo unspecified) | 0 | 0 | 0 | 0 | 0 | 0
C=C(C)COc1ccc2oc(C)c(C(=O)OCCOC)c2c1 | 84 | 0 | 0 | 0 | 0 | 60
CCCCC(CC)C(=O)Nc1ccccc1C(=O)NC(C)C (stereo unspecified) | 0 | 0 | 37 | 0 | 0 | 0
Cc1ccc(S(=O)(=O)N2CCN(C)CC2)c(C)c1 | 0 | 0 | 0 | 0 | 0 | 0
Cn1c(=O)c2c(nc(CN3CCC(C(N)=O)CC3)n2CCc2ccccc2)n(C)c1=O | 0 | 0 | 0 | 0 | 0 | 0
O=C(COC(=O)CCc1ccc(S(=O)(=O)N2CCOCC2)cc1)Nc1ncc(C(F)(F)F)cc1Cl | 0 | 0 | 0 | 0 | 0 | 54.7
COC(=O)c1ccc(NC(=O)CCN2CCN(c3ccccc3)CC2)cc1 | 0 | 0 | 0 | 0 | 0 | 55
CCOC(=O)c1ccc(NC(=O)CCNS(=O)(=O)c2ccc3c(c2)oc(=O)n3C)cc1 | 0 | 0 | 0 | 0 | 0 | 0
O=C(O)c1oc2ccccc2c1CN1CCN(c2ccccc2)CC1 | 0 | 0 | 0 | 0 | 0 | 0
COCCCNC(=O)C1CCN(c2nc(C)cc(C)n2)CC1 | 0 | 0 | 0 | 0 | 0 | 0
CCC(Oc1ccccc1)C(=O)Nc1nnc(C)s1 (stereo unspecified) | 0 | 0 | 31 | 0 | 0 | 63
COc1ccc(N(Cc2ccccc2)S(=O)(=O)c2cccc(C(=O)NC3=NCCS3)c2)cc1 | 71.3 | 0 | 0 | 0 | 0 | 97.3
O=C(O)c1ccccc1CSc1ncn[nH]1 | 0 | 0 | 0 | 0 | 0 | 0
COC(=O)c1cc(CC(=O)c2ccc(O)cc2O)c(C)o1 | 94 | 0 | 0 | 0 | 0 | 54
O=C(COC(=O)Cc1ccc(S(=O)(=O)N2CCOCC2)s1)NCCc1ccccc1 | 0 | 0 | 0 | 0 | 0 | 60.2
SMILES | CYP2C19 inhib | PostGolgi yeast | PostGolgi ctrl | CYP2C19 act | CYP2C9 act | CYP2C9 inh
COc1ccc(NC(=O)CCNS(=O)(=O)c2ccc3c(c2)CCC(=O)N3)cc1 | 0 | 0 | 0 | 0 | 0 | 0
c1cncc(-c2nc3cc(Cc4ccc5oc(-c6cccnc6)nc5c4)ccc3o2)c1 | 0 | - | - | 0 | 0 | 0
CCc1ccc(CNCc2cccnc2)cc1 | 80 | 0 | 0 | 0 | 0 | 0
O=C(CCn1cccc1)NCCc1ccc(Cl)cc1 | 59 | 0 | 0 | 0 | 0 | 0
COC(=O)c1ccc(CSc2nnc3n(Cc4ccccc4OC)c(=O)c4ccccc4n23)o1 | 71.8 | - | - | 0 | 0 | 74.0
CCC(C)[C@H](Nc1nc(-c2ccccc2)nc2c1oc1ccccc12)C(=O)O (stereo partly specified) | 0 | 0 | 0 | 0 | 0 | 0
CCOC(=O)c1[nH]c(C)c(C(=O)Nc2ccc(C)c(Cl)c2)c1C | - | 0 | 0 | - | - | -
CCOC(=O)c1c(N)nn(C(C)=O)c1-c1ccccc1 | 0 | 0 | 0 | 0 | 0 | 0
COc1ccc(-n2c(N)c(Br)c(=O)[nH]c2=O)cc1 | 0 | 0 | 0 | 0 | 0 | 0
O=C(OCn1nnc2ccccc2c1=O)c1ccc2c(=O)n3c(nc2c1)CCC3 | 0 | 0 | 0 | 0 | 0 | 0
O=C(CSc1nnc(-c2cccs2)n1CC1CCCO1)c1cc2ccccc2o1 (stereo unspecified) | 0 | 0 | 0 | 0 | 0 | 0
N#C/C(=C/c1ccc(F)cc1)c1nc(CCN2C(=O)c3ccccc3C2=O)cs1 | 0 | 0 | 0 | 0 | 0 | 0
CC1CCc2cc(F)ccc2N1C(=O)c1ccc2c(c1)OCO2 (stereo unspecified) | 62 | 0 | 0 | 0 | 0 | 0
Cc1ccc(S(=O)(=O)N(C)Cc2nc(-c3ccccn3)no2)cc1 | 0 | 0 | 0 | 0 | 0 | 0
Cc1nc2ccc(C(=O)N3CCN(c4ccccn4)CC3)cc2s1 | 0 | 0 | 0 | 0 | 0 | 0
O=C(c1csc2ccccc12)N1CCN(c2ccc(Cl)c(Cl)c2)CC1 | 0 | 0 | 36.1 | 0 | 0 | 0
Cc1ccc2c(Cl)cc(Cl)c(OCc3c(C)noc3C)c2n1 | 67 | 0 | 0 | 0 | 0 | 0
Cc1ccc(CSCCNC(=O)/C=C/c2ccccc2Cl)cc1 | 0 | 0 | 0 | 0 | 0 | 0
CC1CN(S(=O)(=O)c2ccc(Cl)c(S(=O)(=O)N3CC(C)OC(C)C3)c2)CC(C)O1 (stereo unspecified) | 0 | 0 | 0 | 0 | 0 | 0
COc1cc(NC(=O)CSc2ccc3c(c2)OCCO3)cc(OC)c1OC | 0 | 0 | 0 | 0 | 0 | 0
CCCCN(CCCC)S(=O)(=O)c1ccc(NC(=O)Cc2cccs2)cc1 | 66.4 | 0 | 0 | 0 | 0 | 88.8
Cc1nnc(NC(=O)Oc2ccccc2)s1 | 0 | 0 | 0 | 0 | 0 | 0
COC(=O)c1ccccc1NC=C1C(=O)OC2(CCCCC2)OC1=O | 0 | 0 | 0 | 0 | 0 | 0
COc1ccc(CCNC(=O)c2nnn(-c3ccc4c(c3)OCCO4)c2N)cc1OC | 0 | 0 | 0 | 0 | 0 | 0
Cc1ccccc1OC(C)c1nc(-c2ccccc2)no1 (stereo unspecified) | 70 | 0 | 0 | 0 | 0 | 73
COc1ccc(Cn2c(C3CC3)nc3ccc(NC(=O)C4CC4)cc3c2=O)cc1 | 0 | 0 | 0 | 0 | 0 | 0
C=CCSc1nc(N)c(C(=O)Nc2ccccc2C)cc1C(N)=O | 68 | 0 | 0 | 0 | 0 | 66
O=C(CCCC(=O)OCC1CCCO1)OCC1CCCO1 (stereo unspecified) | 0 | 0 | 0 | 0 | 0 | 0

High-throughput results: PubChem BioAssay, several laboratories
